GCN5L2 inh: inhibitors of human GCN5L2 histone acetyltransferase; Q92830; GCN5L2 HAT assay, ThioGlo1 CoA-SH fluorescence; Potency, µM (top dose mostly 58.9 µM), usual class: inhibitors; 0.21% of 390,000 active
Target sequence (Q92830 whole entry, looked up): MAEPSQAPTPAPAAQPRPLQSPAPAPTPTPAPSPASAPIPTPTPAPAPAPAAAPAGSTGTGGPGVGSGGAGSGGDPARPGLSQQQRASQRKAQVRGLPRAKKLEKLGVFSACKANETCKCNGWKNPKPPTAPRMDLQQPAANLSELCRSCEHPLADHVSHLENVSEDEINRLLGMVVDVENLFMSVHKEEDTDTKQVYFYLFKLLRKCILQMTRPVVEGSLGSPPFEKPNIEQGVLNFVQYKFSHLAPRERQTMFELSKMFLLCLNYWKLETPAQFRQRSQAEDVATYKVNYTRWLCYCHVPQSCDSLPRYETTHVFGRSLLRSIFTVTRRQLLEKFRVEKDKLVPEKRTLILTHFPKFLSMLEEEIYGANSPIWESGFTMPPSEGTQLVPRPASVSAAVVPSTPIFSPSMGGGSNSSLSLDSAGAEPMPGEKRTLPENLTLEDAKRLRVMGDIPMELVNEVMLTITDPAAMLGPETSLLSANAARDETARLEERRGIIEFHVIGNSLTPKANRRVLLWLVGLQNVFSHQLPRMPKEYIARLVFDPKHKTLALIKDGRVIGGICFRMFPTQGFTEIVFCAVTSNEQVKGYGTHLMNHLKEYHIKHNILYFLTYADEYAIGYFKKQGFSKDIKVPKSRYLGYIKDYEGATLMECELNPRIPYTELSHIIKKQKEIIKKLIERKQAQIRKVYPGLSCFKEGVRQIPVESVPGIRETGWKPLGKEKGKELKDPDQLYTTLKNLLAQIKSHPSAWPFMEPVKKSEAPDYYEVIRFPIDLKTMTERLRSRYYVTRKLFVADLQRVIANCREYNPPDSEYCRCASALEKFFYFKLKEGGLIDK
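Fluorescence readout, Ex340nm/Em540nm: ThioGlo1 (50uM final) reacts with free CoA thiol released as 20nM GCN5L2 acetylates H3(1-25) peptide (75uM) using acetyl-CoA (70uM). Compound and enzyme sat 15 min beforehand; 20 min room-temperature reaction.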
POLB inh: blocks human DNA polymerase beta activity. Potency, µM (top dose mostly 114 µM), hits mostly inhibitors. Pol beta primer extension/strand displacement, fluorescence kinetic. P06746. 1.3% of 340,000 active
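Preincubation: enzyme (10 nM) with compound, 15 min, RT. Reaction: substrate added to 50 nM final. Reads: 0 and 10 min. Analysis: normalized, Hill fit.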
GLS inh: inhibitors of human glutaminase (GLS); Potency, µM (top dose mostly 45.5 µM), actives largely listed as inhibitors; GLS enzymatic activity, qHTS titration; AID 624170; O94925; 0.21% of 410,000 active
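hKGA in 45 mM KH2PO4 pH 8.2, 0.02% Tween-20 with pin-transferred compounds; 1 mM L-glutamine (stock) plus glutamate oxidase/HRP/Amplex Red coupling added. Fluorescence read initially and after 30 min at RT.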
POLI inh: inhibitors of human DNA polymerase iota. Pol iota fluorescent replication assay, 10 min. Potency, µM (top dose mostly 115 µM), usual class: inhibitors. Q9UNA4. 1% of 390,000 active
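Fluorescent replication assay read twice, at 0 min and 10 min after adding 50 nM (final) substrate. Enzyme (10 nM) and compounds were first incubated 15 min at room temperature; enzyme-free buffer wells were negative controls.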
Pol eta inh-1: blocks human DNA polymerase eta activity. Q9Y253. recombinant Pol eta, fluorescent DNA replication assay. Potency, µM (series often up to 114 µM), usual class: inhibitors. 1.2% of 390,000 active. AID 588591
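Fluorescent replication assay: 50 nM final substrate added after a 15 min room-temperature compound preincubation with 10 nM enzyme. Signal taken at 0 min and again at 10 min.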
Pol kappa inh-1: blocks human DNA polymerase kappa activity | 0.53% of 400,000 active | purified Pol kappa, fluorescent DNA synthesis assay, 10 min | Q9UBT6 | Potency, µM (series often up to 107 µM), hits mostly inhibitors | AID 588579
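Kinetic fluorescence readout at 0 and 10 min followed reaction start with substrate at 50 nM final. Beforehand, enzyme (10 nM Pol kappa) stood 15 min with compound at room temperature; buffer-only wells were negative controls.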
TbPGK inh: blocks T. brucei phosphoglycerate kinase; Potency, µM (series often up to 57.5 µM), most hits filed as inhibitors; 79% of 500 active; AID 686980; shares compounds with Pol kappa inh-1; TbPGK coupled GAPDH assay, Kinase-Glo luminescence; further: nearly all actives have a fitted effect of over 65% in size
Pol iota confirm: Inhibitors of human DNA polymerase iota, confirmation; 77% of 1,500 active; Potency, µM, most hits filed as inhibitors; Pol iota primer extension, TAMRA/BHQ fluorescence; AID 720496; shares compounds with Pol kappa inh-1
Pol kappa inh-2: Pol kappa (human) inhibition, cherry-pick confirmation. 76% of 920 active. Potency, µM, actives largely listed as inhibitors. shares compounds with Pol eta inh-1. purified Pol-kappa, fluorescent strand-displacement substrate. AID 720501
Pol eta inh-2: confirmation of human DNA polymerase eta inhibitors | shares compounds with Pol eta inh-1 | Pol eta primer extension, TAMRA/BHQ fluorescence, 10 min | Potency, µM, usual class: inhibitors | 64% of 2,600 active
Of the large screens only hits and unclear results are named; the others gave an inactive call (follow-up assays come after a bar, where shown). Only some compounds are listed: those with a hit (about 2.4% of all), similar ones and a draw of the others. The call rests on the fitted dose curve; in most records, active means well fitted curve in the direction sought with a large enough effect; inconclusive means small, poorly fitted or top-dose-only effect, or another doubt; inactive means no such curve, though single readings can be large; an effect the other way counts as inactive or inconclusive.

CCCCSc1nnc2c(n1)OC(c1ccc(Br)s1)N(C(C)=O)c1ccccc1-2 (stereo not given)	none
Brc1cccc(/C=N/Nc2nn[nH]n2)c1	none
CCn1c2ccccc2c2cc(/C=C3\C=Cc4ccccc43)ccc21	none (no result: GCN5L2 inh, POLB inh, GLS inh, Pol eta inh-1)
COc1ccc(/C=C2\C(=O)NC(=S)N2C(=O)c2ccc(F)cc2)cc1	POLB inh 14.1µM, POLI inh inconclusive, Pol eta inh-1 25.1µM | Pol iota confirm 84.4 | Pol kappa inh-2 67 | Pol eta inh-2 inconclusive
Cc1ccc(C2(COC(=O)C(C)C)CO2)c(OC(=O)C(C)C)c1 (stereo not given)	none
O=C(CCCN1C(=O)/C(=C\c2ccco2)SC1=S)Nc1ccc(O)cc1C(=O)O	GCN5L2 inh 10µM, POLB inh inconclusive, GLS inh inconclusive, POLI inh 8.9µM, Pol eta inh-1 4.5µM, Pol kappa inh-1 22µM | Pol iota confirm 34 | Pol eta inh-2 27
O=C(Cc1cccs1)OCC(=O)c1ccco1	POLB inh 14µM, GLS inh inconclusive, POLI inh inconclusive, Pol eta inh-1 8.9µM, Pol kappa inh-1 25µM | Pol iota confirm 75 | Pol eta inh-2 60
O=C(O)c1ccccc1NS(=O)(=O)c1ccc(NN=Cc2ccccc2F)c([N+](=O)[O-])c1	GCN5L2 inh inconclusive, POLI inh 56µM, Pol eta inh-1 28µM, Pol kappa inh-1 inconclusive (no result: POLB inh) | Pol iota confirm inconclusive | Pol eta inh-2 60
O=C(CCN1C(=O)/C(=C\C=C\c2ccccc2)SC1=S)Nc1ccc(C(=O)O)cc1	GCN5L2 inh inconclusive, POLB inh 20µM, POLI inh inconclusive, Pol eta inh-1 28µM, Pol kappa inh-1 inconclusive | Pol iota confirm 27 | Pol eta inh-2 85
CN1CCN(S(=O)(=O)c2ccc3c(c2)C(C)(C)C(=O)N3C)CC1	none
COc1ccc(OC)c(S(=O)(=O)n2cnc3ccccc32)c1	GCN5L2 inh inconclusive
CC(=O)O[C@]1(C(=O)CO)[C@@H](C)C[C@H]2[C@@H]3CCC4=CC(=O)C=C[C@]4(C)[C@@]3(F)[C@@H](O)C[C@]21C	none (no result: GCN5L2 inh, POLB inh, POLI inh, Pol eta inh-1, Pol kappa inh-1)
COc1cc(C)c2c(c1C=O)Oc1c(c(C)c(O)c3c1C(O)OC3=O)OC2=O (stereo not given)	POLB inh 7.9µM, POLI inh 45µM, Pol eta inh-1 16µM, Pol kappa inh-1 22µM | TbPGK inh 4.6µM | Pol iota confirm 42 | Pol eta inh-2 21
Cc1ccc2c(c1)c(=O)c1c3n2CCN(C(=O)CCl)C3CC1 (stereo not given)	POLB inh 16µM, POLI inh inconclusive, Pol eta inh-1 6.3µM | Pol iota confirm 60 | Pol eta inh-2 60
O=C(CCCN1C(=O)/C(=C/c2ccco2)SC1=S)Nc1cccc(C(=O)O)c1	POLB inh 3.2µM, POLI inh 14µM, Pol eta inh-1 20µM, Pol kappa inh-1 22µM | Pol iota confirm 24 | Pol eta inh-2 15
CC(C)CN(CC(C)C)c1ccc(/C=C/c2ccnc3ccccc23)cc1	none (no result: GCN5L2 inh, POLB inh, GLS inh, Pol eta inh-1)
CCn1c(/C=C/c2ccc(O)c(O)c2)nc2ccccc2c1=O	POLB inh 22µM, POLI inh inconclusive, Pol eta inh-1 14µM, Pol kappa inh-1 79µM | Pol eta inh-2 67
CC(C)(O)c1ccccc1CC[C@@H](SCC1(CC(=O)O)CC1)c1cccc(/C=C/c2ccc3ccc(Cl)cc3n2)c1	POLI inh 45µM, Pol eta inh-1 inconclusive (no result: GCN5L2 inh, POLB inh) | Pol iota confirm inconclusive | Pol kappa inh-2 84
O=C(O)c1ccc(NC2=C/C(=N/S(=O)(=O)c3cccs3)c3ccccc3C2=O)cc1	Pol eta inh-1 8.91µM (no result: GCN5L2 inh, POLB inh, POLI inh, Pol kappa inh-1) | Pol iota confirm 29.9 | Pol eta inh-2 21.3
COc1cc(NS(=O)(=O)c2ccc(NC(=S)NC(=O)/C=C/c3ccc(OC)c(OC)c3)cc2)ncn1	POLI inh inconclusive, Pol eta inh-1 31.6µM | TbPGK inh 29.1µM | Pol iota confirm 37.7 | Pol kappa inh-2 26.7
O=C(CCCN1C(=O)/C(=C\c2cccs2)SC1=S)Nc1ccc(O)cc1C(=O)O	none
Cn1cc(C(=O)O)c(=O)c2cc(S(=O)(=O)N3CCCCC3)ccc21	none
CC1(C)CCC(=O)c2ccccc21	none (no result: GCN5L2 inh, POLB inh)
c1ccc2c(C3=NNC(=NC4CC4)SC3)c[nH]c2c1	none
COc1ccc(-n2c(C)c3c(OC)cccc(=O)c3c2C)cc1	Pol eta inh-1 inconclusive
Cc1cc(C)nc(-n2nc(C)c3c2NC(=O)CC3c2cccc(O)c2)n1 (stereo not given)	none
C=CCOc1ccc(C=NNc2ccc(S(=O)(=O)Nc3ccccc3C(=O)O)cc2[N+](=O)[O-])cc1OC	GCN5L2 inh inconclusive, POLI inh 14µM, Pol eta inh-1 inconclusive, Pol kappa inh-1 inconclusive (no result: POLB inh) | TbPGK inh 5.2µM | Pol iota confirm 19 | Pol kappa inh-2 inconclusive | Pol eta inh-2 85
CCCC[N+](C)(C)CCC(=O)NC(C)(C)CS(=O)(=O)[O-]	POLB inh 20µM, POLI inh inconclusive, Pol eta inh-1 13µM | TbPGK inh inconclusive | Pol eta inh-2 76
COc1ccc(-c2cc(C)no2)cc1S(=O)(=O)NCc1ccco1	POLI inh inconclusive
O=C(CSc1nccn1-c1ccccc1)Nc1nc2ccccc2s1	none
O=C(CSc1ccsc1[N+](=O)[O-])Nc1cccc(F)c1	POLB inh 7.1µM, POLI inh inconclusive, Pol eta inh-1 22µM, Pol kappa inh-1 22µM | Pol iota confirm 67 | Pol eta inh-2 48
CCOC(=O)c1ccccc1NC(=O)Cn1c(=O)n(-c2ccc(CC)cc2)c(=O)c2c(C)c(C(=O)N(C)C)sc21	none
O=C1c2ccccc2C(=O)c2c1ccc(O)c2O	GCN5L2 inh inconclusive, Pol eta inh-1 inconclusive, Pol kappa inh-1 inconclusive (no result: POLB inh) | TbPGK inh inconclusive | Pol iota confirm inconclusive | Pol eta inh-2 75.7
O=C(O)C1NCc2[nH]cnc2C1c1ccccc1 (stereo not given)	none (no result: GCN5L2 inh, POLB inh, GLS inh, POLI inh, Pol eta inh-1, Pol kappa inh-1) | Pol iota confirm 60 | Pol eta inh-2 inconclusive
CCc1ccc(-c2csc3ncn(CC(=O)NCc4ccco4)c(=O)c23)cc1	none

Screens (PubChem BioAssay)
